Structures are written as SMILES. Values joined by “and” are separate entries in the source; they are usually repeats but may differ in a detail not shown here. Equal entries are not always repeated. Results filed as inconclusive are left out. A number with no mark means an inactive call. Calls come from the whole dose curve; as a rule, active = well fitted activation curve with a large enough effect; inconclusive = small, poorly fitted or top-dose-only effect; inactive = no such curve, though single readings can be large or run the other way.

Chain of Cellular tumor antigen p53 (Homo sapiens) (P04637 whole entry, looked up): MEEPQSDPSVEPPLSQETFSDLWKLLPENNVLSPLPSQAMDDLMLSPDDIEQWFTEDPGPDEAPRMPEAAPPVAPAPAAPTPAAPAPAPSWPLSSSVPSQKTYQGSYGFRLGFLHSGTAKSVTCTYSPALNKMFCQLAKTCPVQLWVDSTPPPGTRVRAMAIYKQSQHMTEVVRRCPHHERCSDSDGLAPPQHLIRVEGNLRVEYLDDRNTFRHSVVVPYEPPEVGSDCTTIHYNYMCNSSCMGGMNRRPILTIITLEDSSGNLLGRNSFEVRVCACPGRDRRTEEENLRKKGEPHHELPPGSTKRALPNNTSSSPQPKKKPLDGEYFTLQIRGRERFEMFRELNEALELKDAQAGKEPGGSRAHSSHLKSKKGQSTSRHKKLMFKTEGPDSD

The target of this assay is Cellular tumor antigen p53 (Homo sapiens) (UniProt P04637). As to the kind of experiment: Primary qHTS for small molecule compounds that upregulate eGFP-tagged delta133p53alpha (in N-terminal) cells. (AID 2060322).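 Note: series mostly up to about 56 µM; 0% = DMSO vehicle and 100% = reference activator; nearly all actives have a fitted effect of over 75% in size.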 The note with it: NCI-H358 eGFP-delta133p53alpha fluorescence, 24 h; activation: hits give high values. A digest of the protocol:
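NCI-H358 cells pre-induced 24 h with 10 ng/ml doxycycline to express N-terminal eGFP-delta133p53alpha, then dosed 24 h at 37C without doxycycline; fixed, Hoechst-stained, GFP intensity by laser scanning cytometry, normalized to DMSO (0%) and 57.5 uM 5-azacytidine (100%).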
For orientation: Quantitative high-throughput screening tests each substance at several concentrations.
As for `Cc1cc(OI)c(C(C)C)cc1-c1cc(C(C)C)c(OI)cc1C`, the activation is 17.5%.
To `O=C(C=Cc1c(C(=O)O)[nH]c2cc(Cl)cc(Cl)c12)Nc1ccccc1` belongs 33.2%.
Consider `CC(=O)NS(=O)(=O)c1ccc(N)cc1`, for which the activation was -1.67%.
As to `NC(=O)c1cccc2[nH]c(-c3ccc([C@@H]4CCCN4)cc3F)nc12`, the activation was -16.8%.
Next, `Nc1ncnc(Nc2ccccc2)n1`: -16.7%; `CCOC(N)=O`: -2.82%.
Next, `Oc1ccccc1C=NCc1ccccc1`: -19.2%; `c1ccc2occc2c1`: -5.08%.
Next, `Cc1ccnc2c1NC(=O)c1cccnc1N2C1CC1`: -6.69% and 7.43%.
Take `Cc1[nH]cnc1-c1ccc(Cl)cc1`: the activation is 15.3%.
To `O=c1[nH]c(=O)n([C@H]2O[C@H](CO)[C@@H](O)[C@@H]2O)cc1/C=C\Br` belongs 3.35%; to `Nc1nc(NCc2ccccc2)c2[nH]cnc2n1`, 6.7%.
To `CO[C@H]1C=CO[C@@]2(C)Oc3c(C)c(O)c4c(O)c(c(C=NN5CCN(C)CC5)c(O)c4c3C2=O)NC(=O)C(C)=CC=C[C@H](C)[C@H](O)[C@@H](C)[C@@H](O)[C@@H](C)[C@H](OC(C)=O)[C@H]1C` belongs 3.33%.
To `CC(C)(C)NC(=O)[C@H]1CN(Cc2cccnc2)CCN1C[C@@H](O)C[C@@H](Cc1ccccc1)C(=O)N[C@H]1c2ccccc2C[C@H]1O` belongs 18.3%; to `CC(C)CCOC(=O)c1ccc(N(C)C)cc1`, 6.69%.
In the case of `CCN(C)C(=O)Oc1cccc([C@H](C)N(C)C)c1`, the activation is 6.21% and 13.7%.
Next, `O=C(NCN1CCOCC1)c1cnccn1`: -15.3%; `CC(=O)OCC(=O)[C@@]1(O)CCC2C3CCC4=CC(=O)CC[C@]4(C)C3[C@@H](O)C[C@@]21C` (stereo not given in full): 25.1%.
To `C#C[C@]1(O)CC[C@H]2[C@@H]3CCC4=Cc5oncc5C[C@]4(C)[C@H]3CC[C@@]21C` belongs -14.2%.
Next, `Nc1cccc(-c2csc(NC(=O)CCCCCCC(=O)NO)n2)c1`: 139%.
Turning to `O=C(O)c1c(O)c(-c2ccccc2)nc2ccccc12`, the activation is 22%.
To `O=C(C=Cc1ccc(CN(CCO)CCc2c[nH]c3ccccc23)cc1)NO` belongs 23.4%; to `CC(=O)OCC(=O)[C@@]12N=C(C)O[C@H]1C[C@H]1[C@@H]3CCC4=CC(=O)C=C[C@]4(C)[C@@H]3[C@@H](O)C[C@@]12C`, -1.97%; to `COc1ccc(CCC(=O)c2c(O)cc(O[C@@H]3O[C@H](CO)[C@@H](O)[C@H](O)[C@@H]3O[C@@H]3O[C@@H](C)[C@H](O)[C@@H](O)[C@@H]3O)cc2O)cc1O`, 22.6%.
To `C=CCN1C[C@H](C(=O)N(CCCN(C)C)C(=O)NCC)C[C@@H]2c3cccc4[nH]cc(c34)C[C@H]21` belongs -8.37%; to `Cc1c(Nc2ncccc2C(=O)O)cccc1C(F)(F)F`, -5.08%.
In the case of `CN1C(=O)CC(c2ccccc2)C1=O` (stereo not given), the activation was 10.7%.
For the molecule `CC(=O)CC(c1ccc([N+](=O)[O-])cc1)c1c(O)c2ccccc2oc1=O` (stereo not given), the activation is -10%.
Turning to `COc1ccc2c3c1OC1C[C@@H](O)C=C[C@@]31CCN(C)C2` (stereo not given in full), the activation was 8.8%.
To `NS(=O)(=O)c1cc2c(cc1Cl)NC(CC1CCCC1)NS2(=O)=O` (stereo not given) belongs 11.9%; to `CN=C(NC#N)NCCSCc1csc(N=C(N)N)n1`, 9.6%; to `NC(=O)c1ncn([C@@H]2O[C@H](CO)[C@@H](O)[C@@H]2O)c1O`, -3.98%.
To `CC(C)Cc1ccc(CC(=O)O)cc1` belongs -36.8%; to `CC(CC1c2ccccc2CCc2ccccc21)CN(C)C` (stereo not given), -10%.
With `C[N+](C)(C)CC(O)CC(=O)[O-]` (stereo not given), the activation is 7.53%.
As to `CC(=O)O[C@]1(C(C)=O)CC[C@H]2[C@@H]3C=C(C)C4=CC(=O)CC[C@]4(C)[C@@H]3CC[C@@]21C`, the activation was -16.9%.
To `OC[C@@H](O)[C@@H](O)[C@H](O)[C@H](O)CO` belongs -9.21%; to `CCC[C@@H]1C[C@@H](C(=O)N[C@@H]([C@H]2O[C@H](SC)[C@H](O)[C@@H](O)[C@H]2O)[C@@H](C)O)N(C)C1`, -5.08%.
Next, `C[C@]12CC[C@H](O)CC1=CC[C@@H]1[C@H]2CC[C@]2(C)C(c3cccnc3)=CC[C@H]12`: -11.6%; `CNc1c2c(nn1C)CCCC2`: -18.4%.

The values above are taken from PubChem BioAssay (NCATS).
